From publication PMC7819943, “Rice protein-binding microarrays: a tool to detect cis-acting elements near promoter regions in rice”
Over roughly 35,000 sequences, “fluorescence intensity (a.u.)” has its median near 10,000; the highest 2% begin near 52,000. Many of the other results were omitted from the sample, so the highest values are more common in it than they were.

What follows are sequences tested against T1, OsWOX13 (Oryza sativa, UniProt Q5QMM3 1-267) (assay: protein-binding microarray (RPBM); PBS, 2% BSA, 51.3 ng/ul salmon testes DNA, 50 uM zinc acetate, 200 nM TF, 25 C, 1 h; high values mean tight binding). Conditions: protein: recombinant; tags: N-terminal polyhistidine and DsRed monomer fusion (pET32a); label: CyDye5-dUTP incorporated in the synthesized complementary strand; 3' TTTTT single-stranded linker to array surface; dsDNA, one strand shown.
T1 sequence: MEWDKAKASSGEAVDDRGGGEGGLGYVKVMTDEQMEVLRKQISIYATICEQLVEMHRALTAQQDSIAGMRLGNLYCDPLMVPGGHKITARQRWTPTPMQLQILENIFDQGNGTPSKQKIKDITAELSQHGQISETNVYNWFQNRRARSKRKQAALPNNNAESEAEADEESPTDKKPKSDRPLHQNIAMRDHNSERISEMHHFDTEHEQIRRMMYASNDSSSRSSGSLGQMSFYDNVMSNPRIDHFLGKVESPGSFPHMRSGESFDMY
Outline: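 Polyhistidine-tagged DsRed fusions of transcription factors, joined at the N-terminus, were expressed in E. coli BL21-CodonPlus and isolated on Ni–NTA. They were incubated at 200 nM for 1 h at 25 °C on a custom Agilent array, double-stranded and BSA-blocked, in PBS with 2% BSA, salmon testes DNA and 50 µM zinc acetate. The binding signal is per-feature fluorescence intensity (arbitrary units) read on an Axon 4000B scanner after washing.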

Going from “GCACCGTTGATGAAATTGCCGTTAGAATTTCGATCATCCCCGGAGTCACCTAGTGCAG” to “GGTAATGATTTAACACCACCTAATTTATTTTGAACAAGCTCGGAGTCACCTAGTGCAG”, the binding signal rises from 4810 fluorescence intensity (a.u.) to 20500 fluorescence intensity (a.u.).

First: CATGTCTCAATAAATTGATCGTTGGCAAAATCGGTTAGTCCGGAGTCACCTAGTGCAG
Second: TATTAATTTAATAAAATTAATTTGGTAATGTAAATATTATCGGAGTCACCTAGTGCAG
The binding signal of the first is lower: 4980 fluorescence intensity (a.u.) for the first, 15600 fluorescence intensity (a.u.) for the second.

Going from “TGGAATTTTGAGTGTGTGATTGCGTTATTACGTTGCAAGTCGGAGTCACCTAGTGCAG” to “TTAATAATTATTGTAAAATTTAATTTATATTTATTTGAATCGGAGTCACCTAGTGCAG”, the binding signal rises from 3550 fluorescence intensity (a.u.) to 22600 fluorescence intensity (a.u.).

Going from “TTTAATTAAATTTAACATTAAATATATTTTGACTATTTGTCGGAGTCACCTAGTGCAG” to “ATTAATTTGACCAACTTCATTCAACATGTAACATGGTCTCCGGAGTCACCTAGTGCAG”, the binding signal falls from 53000 fluorescence intensity (a.u.) to 16600 fluorescence intensity (a.u.).

Going from “GGTAATTTGTCCGGTATTGAAAGTTTAGGGTGAGCAATGTCGGAGTCACCTAGTGCAG” to “GAAGTGATTGATATTTGAGCAATTAGTCCGTTGTCAGGGTCGGAGTCACCTAGTGCAG”, the binding signal rises from 22900 fluorescence intensity (a.u.) to 62400 fluorescence intensity (a.u.).

Compared with “ATATAATTAATTAAAATATTAATTATTATTTGTAAAATGGCGGAGTCACCTAGTGCAG”, “TGCATTAATTATTGGAGAGTGCGGTCTCCTCTCCTCCCTCCGGAGTCACCTAGTGCAG” is lower in binding signal: 65500 fluorescence intensity (a.u.) for the first, 23200 fluorescence intensity (a.u.) for the second.

First: AAACATTAATTTGTTTTATAATATATTATAAATGACTATACGGAGTCACCTAGTGCAG
Second: AATTAAATTTTAACTATTAATATTATATTTTATAAATATTCGGAGTCACCTAGTGCAG
The binding signal of the first is higher: 15500 fluorescence intensity (a.u.) for the first, 6480 fluorescence intensity (a.u.) for the second.

First: CCATTAATTAATTAACCTGCAGCCTCAATTATTTGGTCTCCGGAGTCACCTAGTGCAG
Second: TCCGATTAATGTGGAAATTTCTAGCCTCCACAGCGAACGTCGGAGTCACCTAGTGCAG
The binding signal of the first is higher: 57600 fluorescence intensity (a.u.) for the first, 8650 fluorescence intensity (a.u.) for the second.

First: TAGATACGAAAATTAATTGGAATTTTGGATTTGGATGGGACGGAGTCACCTAGTGCAG
Second: GTCACATCATTCTAATTTCAATTAAACTTCAAATTTTGGCCGGAGTCACCTAGTGCAG
The binding signal of the first is higher: 24500 fluorescence intensity (a.u.) for the first, 12900 fluorescence intensity (a.u.) for the second.

Compared with “CTGCAACTAAATTTTAGGATTAATTTAAGGAACTTTCGGGCGGAGTCACCTAGTGCAG”, “CAATGGTAAATTTATCCAGTCCAAAGTGAAAATATATGGTCGGAGTCACCTAGTGCAG” is lower in binding signal: 11300 fluorescence intensity (a.u.) for the first, 3960 fluorescence intensity (a.u.) for the second.

First: CTCCTTAATTTACTTATTTGTCTTTAATTGGTTCTCGCACCGGAGTCACCTAGTGCAG
Second: CTGCCTGTAAATTTCTGTGATTTGATGTTTGCCTCTGTTGCGGAGTCACCTAGTGCAG
The binding signal of the first is higher: 33700 fluorescence intensity (a.u.) for the first, 11300 fluorescence intensity (a.u.) for the second.

Going from “ATTTAAATCATCATCTATAGTCAATCTAATAGCTCACTCACGGAGTCACCTAGTGCAG” to “AATAATTAAATTTGATATAATAAATTAATATGTGATATGTCGGAGTCACCTAGTGCAG”, the binding signal rises from 8910 fluorescence intensity (a.u.) to 35700 fluorescence intensity (a.u.).

First: ATCAATCTCAATGGTTAAATGATTGATCTATCATAATTCACGGAGTCACCTAGTGCAG
Second: GATTAATTAATTAATCTCAATGATGGTAAATACATTCCCACGGAGTCACCTAGTGCAG
The binding signal of the first is lower: 22100 fluorescence intensity (a.u.) for the first, 63100 fluorescence intensity (a.u.) for the second.

Going from “TAATATTATATTTAATTTGCATTATTTTAAATATAGTACCCGGAGTCACCTAGTGCAG” to “AGTGATAAATTTGAGTGATTACTATATGACACCGTTGTGTCGGAGTCACCTAGTGCAG”, the binding signal rises from 3730 fluorescence intensity (a.u.) to 55700 fluorescence intensity (a.u.).

Compared with “TTTTAAATTTAAAATAATTAAAACTCAATTAATAATTTGTCGGAGTCACCTAGTGCAG”, “ATTAAATCAATAATTAAATATATTTTCATAATAAATTTGTCGGAGTCACCTAGTGCAG” is lower in binding signal: 31300 fluorescence intensity (a.u.) for the first, 23400 fluorescence intensity (a.u.) for the second.

Going from “AGTAATTTTGGTACAATTAATAAATAAATCTGATACCTCACGGAGTCACCTAGTGCAG” to “TTTTAGTAAATTAATAAATATTTATTTTGTTATTTAATACCGGAGTCACCTAGTGCAG”, the binding signal falls from 21200 fluorescence intensity (a.u.) to 13200 fluorescence intensity (a.u.).

Compared with “AATAATAATTAATTATAGTAATTAATCATTAATTTTGTACCGGAGTCACCTAGTGCAG”, “TATAACTAAAATTATATTTGTAAGTTTAGTTGATATGACACGGAGTCACCTAGTGCAG” is lower in binding signal: 64100 fluorescence intensity (a.u.) for the first, 6390 fluorescence intensity (a.u.) for the second.

Compared with “GTTAATTAATTATATTATAATAATTCTCTCAATTTGTCGCCGGAGTCACCTAGTGCAG”, “CAATGACTGATTACTGTGTTGATAGAATTTCATATACATTCGGAGTCACCTAGTGCAG” is lower in binding signal: 65500 fluorescence intensity (a.u.) for the first, 34300 fluorescence intensity (a.u.) for the second.

First: TAAAATTTGGAACTGAAATTTCTAACATTTCGGGTCCATCCGGAGTCACCTAGTGCAG
Second: AAGATAGATAGATTCATCGCGATCGATCGAGCGGGAGGTACGGAGTCACCTAGTGCAG
The binding signal of the first is lower: 4680 fluorescence intensity (a.u.) for the first, 22500 fluorescence intensity (a.u.) for the second.

Compared with “AAACCATTGCAAATTAACTCTCCAAATGGTTTCAGAGACGCGGAGTCACCTAGTGCAG”, “TACGCTATACGCAGTAATTGATATATATAATCTTCATGGTCGGAGTCACCTAGTGCAG” is higher in binding signal: 4040 fluorescence intensity (a.u.) for the first, 8920 fluorescence intensity (a.u.) for the second.

First: CCAAATGGGACAAAAGATTGAAAAGAAAACTGACAGCCGCCGGAGTCACCTAGTGCAG
Second: GTCCCAATGATTGCCAGCCCCGGTGGACGGGTGTAGAAGCCGGAGTCACCTAGTGCAG
The binding signal of the first is lower: 13900 fluorescence intensity (a.u.) for the first, 38100 fluorescence intensity (a.u.) for the second.

Going from “ATAACTATTTAATTGACATGCAATAAATATAAATGGGTAGCGGAGTCACCTAGTGCAG” to “CTTTTAAATGTAGTATAATTATATTATAACTAATAACTAGCGGAGTCACCTAGTGCAG”, the binding signal falls from 52600 fluorescence intensity (a.u.) to 18300 fluorescence intensity (a.u.).

Compared with “TATAATTGACATGCAATTATAATAACGTGGGTTAAATATACGGAGTCACCTAGTGCAG”, “CCAAATTCATCTTAATGTTTGATTATGATCAGCATCTTATCGGAGTCACCTAGTGCAG” is lower in binding signal: 33800 fluorescence intensity (a.u.) for the first, 4610 fluorescence intensity (a.u.) for the second.
